# The list is not random: actives were taken first. Their share in the collection is about 3.1%.
# MEKK2 WT-MEK5: raises or lowers MEK5 binding to wildtype human MEKK2 PB1 domain; bead flow cytometry, Alexa488-MEK5 binding to MEKK2 WT; actives lie on both sides; 290,000 compounds, 1.1% hits; Q9Y2U5; binding response (% of control), % at 10 µM; in the data active = binding response below about 67% or above about 130%; inconclusive = no clear call, values can overlap the other calls; inactive = in between
# PREPL inh: human PREPL enzyme inhibition. Q4J6C6. AID 2751. 320,000 compounds, 0.68% hits. recombinant PREPL, fluorescence polarization activity-based probe. inhibition, % at 5.96 µM; in the data active = inhibition above about 43%
# UBC13 inh: human UBC13 polyubiquitination inhibition. inhibition, % at 20 µM. P61088. UBC13 polyubiquitin chain formation, TR-FRET. 330,000 compounds, 0.47% hits; in the data active = inhibition above about 45%, passing the limit was not always enough; inconclusive = no clear call, values can overlap the other calls
# ATG4B inh: inhibitors of human ATG4B cysteine protease | 340,000 compounds, 0.51% hits | inhibition, % at 8.33 µM | ATG4B cleavage of LC3-PLA2, NBD-HPC fluorescence, 1 h | Q9Y4P1 | AID 504462; in the data active = inhibition above about 40%
# MEKK3 PB1 HTS: raises or lowers MEK5 binding to the human MEKK3 PB1 domain; Q99759; bead-based flow cytometry, Alexa488-MEK5 binding to MEKK3; actives lie on both sides; 0 = blocked by unlabeled MEK5, 100 = vehicle; binding response (% of control), % at 10 µM; 290,000 compounds, 1.4% hits; AID 1529;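 active = binding response more than 3 SD above or below the average of its plate-row segment, actives on both sides; inconclusive = wells at one plate position flagged as instrument error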;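 also: Alexa488 bead fluorescence after subtracting the streptavidin-only scavenger bead signal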
# Target sequence (Q99759 whole entry, looked up, the tested form may be a part): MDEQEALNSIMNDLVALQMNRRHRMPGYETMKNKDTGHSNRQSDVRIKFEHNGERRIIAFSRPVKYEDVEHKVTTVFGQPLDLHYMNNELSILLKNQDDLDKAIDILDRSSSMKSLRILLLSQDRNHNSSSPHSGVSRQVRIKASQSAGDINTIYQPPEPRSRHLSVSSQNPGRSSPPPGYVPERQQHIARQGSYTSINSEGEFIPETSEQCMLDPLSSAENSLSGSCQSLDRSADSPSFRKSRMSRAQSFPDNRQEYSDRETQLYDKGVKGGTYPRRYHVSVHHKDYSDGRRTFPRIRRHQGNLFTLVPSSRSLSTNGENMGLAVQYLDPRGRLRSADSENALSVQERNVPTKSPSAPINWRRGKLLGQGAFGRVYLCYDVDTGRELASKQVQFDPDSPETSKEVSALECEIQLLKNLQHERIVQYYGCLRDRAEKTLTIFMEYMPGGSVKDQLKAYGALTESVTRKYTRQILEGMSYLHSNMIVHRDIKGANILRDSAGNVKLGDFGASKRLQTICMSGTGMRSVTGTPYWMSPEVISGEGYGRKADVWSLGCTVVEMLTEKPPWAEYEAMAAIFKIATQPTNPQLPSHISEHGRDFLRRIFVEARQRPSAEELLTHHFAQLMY
# MEKK2 mut-MEK5: signal of MEK5 binding to mutant human MEKK2 PB1 domain. percent response, % at 10 µM. bead flow cytometry, Alexa488-MEK5 binding to MEKK2 mutant. 290,000 compounds, 0.35% hits; in the data active = percent response above about 24%, passing the limit was not always enough
# MEKK2wt confirm: raises or lowers MEK5 binding to wildtype human MEKK2, retest; shares compounds with MEKK3 PB1 HTS; bead flow cytometry, Alexa488-MEK5 binding to MEKK2 WT; actives lie on both sides; 5,900 compounds, 2.4% hits; AID 1892; binding response (% of control), % at 10 µM; in the data active = binding response below about 16% or above about 210%; inactive = in between
# MEKK2mut confirm: signal of MEK5 binding to mutant human MEKK2, retest | shares compounds with MEKK3 PB1 HTS | bead flow cytometry, Alexa488-MEK5 binding to MEKK2 mutant | percent response, % at 10 µM | 5,900 compounds, 2% hits | AID 1893; in the data active = percent response mostly above about 71%, no sharp cut-off; inactive = mostly below about 38%;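 also: higher means compound restores mutant binding toward wildtype level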
# MEKK3-MEK5 inh: confirmation of inhibitors of MEK5 binding to human MEKK3. shares compounds with MEKK3 PB1 HTS. bead flow cytometry, Alexa488-MEK5 binding to MEKK3; hits give low values. binding response (% of control), % at 10 µM. 5,900 compounds, 1.8% hits;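 active = binding response below 72% of control, or above a set upper limit, though filed actives all read lower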;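 also: lower values mean stronger disruption of MEK5 binding to MEKK3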
# Hits are given with their value; – = inactive; ? = inconclusive; · = no result shown; [ ] = dose if it differs, or a comment.
SMILES,MEKK2 WT-MEK5,PREPL inh,UBC13 inh,ATG4B inh,MEKK3 PB1 HTS,MEKK2 mut-MEK5,MEKK2wt confirm,MEKK2mut confirm,MEKK3-MEK5 inh
Cc1nnc(SCC(=O)NNC(=O)c2ccc(F)cc2)n1Cc1ccccc1,·,–,–,–,·,·,·,·,·
CCN(CC)CCNC(=O)C(=O)NCC1OCCN1S(=O)(=O)c1cccs1 (stereo unspecified),137,–,–,–,–,–,–,–,–
CCOC(=O)Cc1csc(NC(=O)CC(C)(C)CC(=O)O)n1,–,–,–,–,128,–,–,–,–
COc1cccc(C(=O)COc2cccc(NC(=O)c3ccco3)c2)c1,–,–,–,–,–,–,·,·,·
CCCCCCOC(=O)C(C#N)c1nc2ccccc2nc1N1CCOCC1 (stereo unspecified),–,–,–,–,–,–,·,·,·
CC(=O)c1ccc(-c2ccccc2OC(F)(F)F)o1,–,–,–,–,49[inhibitor],–,–,–,–
COc1ccc(C23CC4CC(CC(C4)C2)C3)cc1C(=O)NCCN(C)C,140,–,–,–,–,–,–,–,–
Cc1noc(-c2ccc(C(F)(F)F)cc2)c1NC(=O)Nc1ccc(Cl)cc1,–,–,–,–,–,–,·,·,·
C(=C\c1ccco1)/C1=NN(c2ccccc2)C(c2ccco2)C1 (stereo unspecified),–,–,–,–,129,–,–,–,–
CN(C(=O)CSc1nnc(-c2ccccc2)c(-c2ccccc2)n1)C1CCS(=O)(=O)C1 (stereo unspecified),–,–,–,–,137,–,–,–,–
CCOc1ccc(NCc2cccn2-c2nnc(N3CCC(C(=O)NCCCN4CCCCC4)CC3)s2)cc1,–,–,–,–,–,–,·,·,·
O=C(CC1C(=O)NCCN1CCCc1ccccc1)NCCc1ccccc1Cl (stereo unspecified),–,–,–,–,–,31,–,–,–
CN1CCN(C2=Cc3ccc(Cl)cc3Sc3ccc(F)cc32)CC1,150,–,–,–,–,27,–,–,–
O=C(Cc1cccc(NC(=O)C2CCN(S(=O)(=O)c3cccc([N+](=O)[O-])c3)CC2)c1)Nc1cccc(C(=O)N2CCCCC2)c1,·,·,·,–,·,·,·,·,·
CC(=O)Nc1cccc(C(=O)OC(C)C(=O)NC(=O)NC2CCCCC2)c1 (stereo unspecified),·,–,–,–,·,·,·,·,·
CCc1ccc(NC(=O)C(C)n2nc(C)c([N+](=O)[O-])c2C)cc1 (stereo unspecified),–,–,–,–,68[inhibitor],–,–,–,–
N=c1c(C(=O)NCCN2CCOCC2)cc2c(=O)n3ccccc3nc2n1CCc1ccccc1,–,–,–,–,–,–,·,·,·
CN1CCC/C1=C/C=C1\SC(=S)NC1=O,–,–,·,–,151.0,–,–,–,–
NC1=NN=C(c2ccc3c(c2)OCCO3)CS1,1.0[inhibitor],–,–,–,1.0[inhibitor],–,–,–,–
O=C(O)/C=C/C(=O)Nc1ccc(Cc2ccc(NC(=O)/C=C/C(=O)O)cc2)cc1,–,–,–,–,–,–,·,·,·
S=C(Nc1ccc(Cl)cc1Cl)NC1CCN(Cc2ccccc2)CC1,–,–,–,–,–,53.0,–,–,–
CCN(CC)S(=O)(=O)c1ccc(OC)c(NC(=O)c2cc3c(=O)n4ccccc4nc3s2)c1,–,–,–,–,130,–,–,–,–
Cc1ccc(C(=O)N2CCC(C(=O)c3ccc(F)cc3)CC2)cc1,·,·,·,–,·,·,·,·,·
FC(F)Sc1ccc(NC(=S)NC2CCC(NC(=S)Nc3ccc(SC(F)F)cc3)CC2)cc1 (stereo unspecified),145,–,–,–,–,–,–,–,–
O=C(COC(=O)Cn1[nH]c(=O)c2ccccc2c1=O)NNC(=O)c1ccc(Br)cc1,·,–,–,–,·,·,·,·,·
N#Cc1c(-c2cccs2)nc(SCc2ccc(Cl)cc2)[nH]c1=O,–,·,?,49,–,–,·,·,·
CCC(C)(C)NC(=O)c1cc([N+](=O)[O-])ccc1N1CCOCC1,–,–,–,–,157,–,–,–,–
COCCn1c(=N)c(C(=O)NCCc2ccc(OC)cc2)cc2c(=O)n3cccc(C)c3nc21,–,–,–,–,–,–,·,·,·
COc1cc(Nc2ncnc(N)n2)cc(OC)c1,–,–,–,–,–,–,·,·,·

# Screening results deposited in PubChem by several laboratories.
